# Assay outcomes as filed in PubChem.
# Rows were chosen to be rich in hits. Some 11% of all compounds tested hit in one or more screens of this group.
# Pf growth 48h: P. falciparum growth inhibition at 48 hours (one generation); Potency, µM (doses to about 28.7 µM), for the others: top-dose activity change, negative = inhibition, hits mostly inhibitors; 310,000 tested, 5.9% active; AID 504832; P. falciparum luciferase growth in erythrocytes, 48 h; note: % is set by controls: 0 for no effect and ±100 for the full control effect
#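 Read-out is firefly luciferase luminescence from an integrated reporter in P. falciparum, so falling signal marks reduced parasite growth. Infected erythrocytes were at 2% hematocrit and 0.1% parasitemia (final) in Albumax-supplemented RPMI 1640.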
# AMA1-RON2 inh: inhibitors of Plasmodium falciparum AMA1-RON2 interaction; AlphaScreen AMA1-biotinylated RON2 peptide binding; Potency, µM (series often up to 58.2 µM), for the others: at the highest dose activity change, negative = inhibition, actives largely listed as inhibitors; 360,000 tested, 0.2% active;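 note: 0% = vehicle wells and -100% = peptide control; nearly all actives have a fitted effect of over 45% in size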
#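 AMA1 (3D7) with his tag at 25 nM final met compounds first, then biotinylated RON2 peptide at 25 nM; detection used donor plus acceptor beads, 10 µg/mL apiece, read by AlphaScreen after 30 min at room temperature.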
# Sm TGR block: inhibitors of Schistosoma mansoni thioredoxin glutathione reductase | 360,000 tested, 3% active | purified TGR, DTNB reduction, TNB absorbance 405 nm | Q962Y6 | Potency, µM (titrated, usually from 114 µM), inactives show at the top dose activity change, negative = inhibition, most hits filed as inhibitors; note: % is set by controls: 0 for no effect and ±100 for the full control effect; nearly all actives have a fitted effect of over 60% in size
#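 First, TGR (20 nM dispensed) and NADPH were mixed with compound. Second, a 15 min room-temperature incubation followed. Third, further NADPH and then DTNB were added to start the reaction. Finally, TNB absorbance was monitored kinetically.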
# NS1 inh: influenza NS1 inhibition. Potency, µM (highest dose often 46.1 µM), for the others: top-dose activity, positive = more growth. 270,000 tested, 0.4% active. AID 2326; calls by dose curve; note: actives are rising curves; nearly all actives have a fitted effect of over 50% in size
#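 Read-out: OD600 growth recovery of NS1-expressing budding yeast. Cells grown overnight at 30C in -URA glucose medium, washed, resuspended and diluted 1:100 in 2% galactose assay medium, pH 6.0. Same strain lacking NS1 served as positive control.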
# Pf growth 96h: inhibits malaria parasite growth, 96 h | P. falciparum luciferase reporter growth, 96 h | Potency, µM (doses to about 28.7 µM), for inactives: top-dose activity change, negative = inhibition, usual class: inhibitors | 320,000 tested, 6.9% active | AID 504834; note: % is set by controls: 0 for no effect and ±100 for the full control effect
#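 Parasite growth measured via integrated firefly luciferase reporter in P. falciparum. Infected erythrocytes at 2% hematocrit, 0.05% parasitemia final were treated 96 hours at 37 C under 5% CO2, and luminescence was read.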
# An asterisk follows results filed as active; ? = inconclusive; · = no result given; [ ] = dose if it differs, or a comment. Unless noted, calls come from the whole dose curve; as a rule, active = well fitted curve in the direction sought with a large enough effect; inconclusive = small, poorly fitted or top-dose-only effect, or another doubt; inactive = no such curve, though single readings can be large; an effect the other way counts as inactive or inconclusive. Potency is the fitted concentration of half-maximal effect.
SMILES,Pf growth 48h,AMA1-RON2 inh,Sm TGR block,NS1 inh,Pf growth 96h
CC(=O)Nc1ccc(S(=O)(=O)NC(C)c2ccccc2)cc1 (stereo unspecified),-7%,-1%,-12%,6%,9%
COc1ccc(N(C)S(=O)(=O)c2ccc3c(c2)CCN3C(=O)C2CC2)c(OC)c1,-6%,1%,2%,-14%,4.1µM*
CCn1c(C)c(C(C)=O)cc(C#N)c1=O,41%,-9%,·,0%,70%
COc1ccc(NS(=O)(=O)c2cc(NC(=O)c3cccs3)ccc2N2CCOCC2)cc1,?,-5%,9%,·,?
CC(=O)NCCN=Cc1sc2ccccc2c1O,31%,3%,-18%,-29%,3.7µM*
CCCN1CCC(=O)N([C@H](CSc2ccc(OC)cc2)c2ccccc2)CC1,?,-3%,22µM*,1%,?
COc1ccc(-c2csc(NC(=O)c3ccc(OCC(=O)N4CCOCC4)c(OC)c3)n2)cc1OC,9.3µM*,-16%,-12%,5%,?
CCCCC/C=C\C/C=C\C/C=C\C/C=C\CCCC(=O)O,?,·,18µM*,·,-1%
O=C(CCOc1ccccc1)N(Cc1cccnc1)c1nc2c(F)cccc2s1,·,·,2.2µM*,·,·
Cc1cccc(-n2cnc3c(sc4nc(N5CCOCC5)c5c(c43)CCCC5)c2=O)c1,2.1µM*,-12%,7%,7%,?
Cc1ccccc1NC(=O)Cc1nc(COC(=O)c2cc(Cl)ccc2O)cs1,-4%,0%,3%,19%,-1%
Cc1cc(C)c2[nH]c(C(=O)N3CCC(n4nccc4NC(=O)C4CC4)CC3)c(C)c2c1,-22%,11%,-8%,14%,21%
O=C(CC1C(=O)NCCN1Cc1ccc(-c2ccccc2)cc1)NCc1ccccc1 (stereo unspecified),-6%,8%,?,1%,6.6µM*
Cc1cc(C)c(NC(=O)C2CCN(c3nnc(C)c4c(C)n(-c5ccccc5)nc34)CC2)c(C)c1,·,·,-4%,·,·
Cc1nn(Cc2ccc(Cl)cc2)c(C)c1NC(=O)c1noc2c1CCCCC2,?,-9%,2%,-52%,171%
COc1ccccc1NS(=O)(=O)c1cc(NC(=O)c2ccccc2[N+](=O)[O-])ccc1N1CCOCC1,·,-19%,·,·,·
CN1C(=O)C(CC(=O)N2CCN(C(c3ccccc3)c3ccccc3)CC2)N(C)C1=O (stereo unspecified),12µM*,-2%,0%,6%,?
CCNC(=S)N(Cc1cc2cc(C)cc(C)c2[nH]c1=O)C1CCCC1,?,13%,1%,9%,6.6µM*
CC(=O)[C@@H]1[C@@H](C(=O)c2ccc(C)cc2)[C@]2(C(=O)Nc3ccccc32)[C@H]2C=Cc3cc(F)ccc3N12,?,-4%,?,-1%,?
CC1(C)Cc2ccccc2-c2nnc(-c3cccnc3)n21,2.3µM*,6%,8%,-2%,·
NCC1CC2c3ccccc3C1c1ccccc12 (stereo unspecified),-4%,0%,17%,6%,0%
O=C(NP(=O)(N1CCOCC1)N1CCOCC1)C1=C(N2CCOCC2)/C(=C\c2ccccc2)CC1,5%,2%,3.2µM*,4%,39%
O[C@@H]1COC(Nc2ccc(N=Nc3ccccc3)cc2)C[C@@H]1O (stereo partly specified),132%,-22%,1%,-8%,103%
O=C(NC1CCCN(Cc2ccc(Cl)cc2)C1)c1c(F)ccc(F)c1F (stereo unspecified),-12%,30%,-4%,1%,4.7µM*
Cc1nnc(SCC(=O)NCc2ccc(F)cc2)[nH]c1=O,9%,-3%,4%,·,13%
SMILES,Pf growth 48h,AMA1-RON2 inh,Sm TGR block,NS1 inh,Pf growth 96h
Cc1ccc(C(C)NC(=O)c2cc3cc(Br)ccc3oc2=N)cc1 (stereo unspecified),?,-13%,-35%,19%,-14%
Cn1c(CSCc2ccc(F)cc2)n[nH]c1=S,-7%,53%,-8%,8%,13µM*
CCn1c(=O)c2sccc2n(CC(=O)NC2CCCCC2)c1=O,-9%,-2%,1%,3%,?
CN(CCO)c1cc(NCCCN2CCC(Cc3ccccc3)CC2)c2nonc2c1[N+](=O)[O-],10µM*,4%,-2%,·,-7%
CCN(CCNC(=O)C1CCN(S(=O)(=O)c2cccc3cccnc23)CC1)c1ccccc1,6.6µM*,-7%,-3%,?,-19%
COc1ccccc1C1CCN(C(=O)c2ccc(C(C)(C)C)cc2)CC1,12µM*,-9%,1%,-46%,7.4µM*
Cc1ccc(C(=O)N2CCC3(CC2)Oc2ccc(Cl)cc2C(=O)C32CC(c3cccnc3)=NO2)s1 (stereo unspecified),?,-2%,-22%,6%,13µM*
CCN1C(=O)[C@@H]2[C@@H](c3ccc(-c4ccc(Cl)c(Cl)c4)c(OC)c3)N3CCCC[C@@]3(C(=O)OC)[C@@H]2C1=O,2.6µM*,-4%,-3%,·,?
CC(C)CN1CN(Cc2ccco2)CNC1=S,0%,-1%,-3%,-5%,54%
CC1(C)CC(=O)C(C(c2ccc(Br)cc2)C2C(=O)CC(C)(C)CC2=O)C(=O)C1,111%,-2%,18µM*,-7%,?
CC(=O)c1c(C)[nH]c(C(=O)Nc2ccc(Cl)c(S(=O)(=O)N(C)C)c2)c1C,?,-1%,4%,0%,?
O=C(Nc1cc(Br)ccc1O)c1cnn2c(C(F)F)cc(C3CC3)nc12,4.1µM*,0%,0%,-1%,-23%
CC1CCCC(NC(=O)Cn2c(Cl)nc3c2c(=O)n(C)c(=O)n3C)C1C (stereo unspecified),·,5%,·,·,·
CCOC(=O)C1=C2NC(=O)c3ccccc3N2C(=O)C1,3%,4%,?,·,39%
CC(CNC(=O)CC[C@H]1O[C@@H](n2cnc3c(NC(=O)c4ccccc4)ncnc32)[C@H](O)[C@@H]1O)c1ccccc1 (stereo partly specified),·,5%,·,·,·
CCOc1cccc(C(=O)Nc2ccc3oc(-c4ccncc4)nc3c2)c1,·,·,6%,·,·
CC(C)(C)NC(=O)C(c1ccc(C(F)(F)F)cc1)n1c(=O)c(-c2ccco2)nc2ccccc21 (stereo unspecified),·,6%,·,·,·
CCn1nc(C)c(Br)c1C(=O)Sc1ccccc1Cl,17%,20%,8.9µM*,-1%,18%
Cc1ccccc1S(=O)Cc1ccc(C(=O)NC2CC2)o1 (stereo unspecified),-9%,-7%,?,7%,-4%
O=C(CN1C(=O)C2CCCCN2c2ccc(C(=O)N3CCCC3)cc21)NCc1ccccc1 (stereo unspecified),·,·,-14%,·,·
Cc1[nH]c2ccccc2c1SCc1n[nH]c(=S)n1C,9%,72%,1%,?,0%
CC(Oc1ccc(Br)cc1)C(=O)NNC(=O)CCN1CCN(c2ccccc2)CC1 (stereo unspecified),?,48%,1%,·,3%
Cc1ccc(CCNc2nc3c(S(=O)(=O)c4ccccc4)nnn3c3ccsc23)cc1,·,·,32µM*,·,·
